Here are results for 14 compounds from PubChem BioAssay (NCI).

Compounds without any hit were thinned out: in the full panel of roughly 83,000, 20% have a hit.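 Negative percent growth values reflect cell death: -40 means 40% of the cells present at the start died, and -100 means all died.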 A number with no mark means an inactive call. Activity calls are given as the source filed them. Rule for the calls: active = growth percent below 10; inactive = the rest.

Holding throughout (test): NCI-60 one-dose screen, 48 h (100 = growth as untreated, 0 = no growth, -100 = all killed)
Common to all, as to conditions: 10 µM unless noted

The test system of assay [1] is HCT-15 colon.
The subject of assay [2] is HT29 colon.
The subject of assay [3] is SNB-75 CNS.
For assay [4], the system named is SNB-19 CNS.
Assay [5] concerns U251 CNS.
Assay [6] deals with PC-3 prostate.
Assay [7] has as its system SK-MEL-5 melanoma.
In assay [8] the test system is LOX IMVI melanoma.
Assay [9] concerns SK-MEL-28 melanoma.

Take `Cc1cc(N2CCOCC2)nc(N(CCCNc2ccnc3cc(Cl)ccc23)Cc2ccco2)n1`: the growth was 24% in assay [1]; -2.68% (active) in assay [2]; 51.6% in assay [3]; 20.4% in [4]; 25.4% in [5]; 34.7% in assay [6]. For the same compound, the growth in assay [7] was 11.3%; in [8] it was 4.95% (active); in assay [9], 49.5%.
Consider `CCOC(=O)N1CCN(CCCCOc2ccc(C(C)(C)CC)cc2)CC1`, for which the growth was 87.7% in assay [1]; 78.1% in assay [2]; 106% in assay [3]; 108% in [4]; 88.5% in assay [5]; 71.5% in [6]. In addition, the growth in [7] was 88.6%; in [8] it was 99.7%; in assay [9], 100%.
For the compound `Cc1cc(N(CCCNc2ccnc3cc(Cl)ccc23)Cc2ccco2)nc(N2CCOCC2)n1`, the growth was 54.9% in assay [1]; 34.9% in assay [2]; 73.5% in assay [3]; 78.1% in assay [4]; 84% in assay [5]; 62.2% in assay [6]. In addition, the growth is 54.5% in [7], 66% in [8] and 77.6% in assay [9].
For the compound `COc1cnc2c(c1)C(=O)c1c-2n(CCCNC(C)C)c(=O)c2cc([N+](=O)[O-])ccc12`, the growth in assay [1] is -56.2% (active); in [2], -33.7% (active); in assay [3] it was -79.2% (active); in assay [4], -44.7% (active); in assay [5], -80.6% (active); in [6], -54.3% (active). In addition, the growth is -98.9% (active) in assay [7], -86.9% (active) in assay [8] and -62.6% (active) in assay [9].
For the compound `COc1cc(/C=C2\C(=O)N(CC(O)COc3cc(O)c4c(=O)cc(-c5ccccc5)oc4c3)c3ccccc32)cc(OC)c1O` (stereo unspecified), the growth in assay [1] is 59.1%; in assay [2] it was 88.2%; in assay [3] it was 81.1%; in assay [4], 92.2%; in [5], 91.6%; in [6], 61.1%. The growth was 50% in assay [7], 80.2% in assay [8] and 92% in assay [9].
With `COc1ccc(-c2nc(Nc3ccc(-c4nc5ccccc5[nH]4)cc3)nc(N3CCOCC3)n2)cc1`, the growth was -62.2% (active) in [1]; -23.1% (active) in assay [2]; -19.2% (active) in assay [3]; 17.5% in assay [4]; 6.38% (active) in [5]; 2.31% (active) in assay [6]. Besides, the growth in assay [7] is -90.7% (active); in assay [8], -75.6% (active); in assay [9], -34% (active).
For the compound `COc1ccc(NC(=S)N/N=C/c2ccccc2SSCCC(=O)OC[C@H]2O[C@H](O)[C@H](O)[C@@H](O)[C@@H]2O)cc1`, the growth is 71.8% in [1]; 102% in assay [2]; 86.3% in assay [3]; 72.2% in [4]; 59.5% in [5]; 59.9% in assay [6]. Also, the values for the growth in assay [7], in assay [8] and in assay [9] were 71.7%, 59.6% and 85.3%, respectively.
As for `Cc1cc(N2CCN(C)CC2)nc(N(CCNc2ccnc3cc(Cl)ccc23)Cc2ccco2)n1`, the growth in [1] was 18.1%; in [2], 5.75% (active); in assay [3], 66.3%; in assay [4], 36.8%; in assay [5], 39.3%; in assay [6], 34.8%. Also, the growth in assay [7] was -82% (active); in assay [8], -5.64% (active); in [9] it was -72.3% (active).
As for `CCN(CC)CCCCCCNc1ccnc2cc(Cl)ccc12`, the growth is 92.6% in [1]; 27% in assay [2]; 87% in assay [3]; 113% in assay [4]; 85.3% in [5]; 87% in [6]. Also, the values for the growth in assay [7], in [8] and in assay [9] were 80.8%, 78% and 106%, respectively.
For `Oc1ccc(Nc2ccccc2)cc1`, the growth in [1] is 82.5%; in [2], 99.3%; in assay [3], 85.5%; in assay [4], 85.8%; in assay [5], 86%; in [6], 65.7%. Also, the growth in assay [7] is 83%; in assay [8], 71.4%; in [9], 102%.
Turning to `CN(C)CCCCC(C(=O)CBr)(c1ccccc1)c1ccccc1`, the growth in assay [1] was -33.9% (active); in assay [2], 8.94% (active); in assay [3], 46%; in [4], 82.6%; in assay [5], 41.5%; in assay [6], 51.6%. Also, the growth in assay [7] was 35%; in assay [8] it was -39% (active); in assay [9] it was 23.6%.
In the case of `c1ccc(-c2nc(Nc3ccc(-c4nc5ccccc5[nH]4)cc3)nc(N3CCOCC3)n2)cc1`, the growth in assay [1] is -68.9% (active); in assay [2], -59.9% (active); in [3], -89.6% (active); in assay [4], -18.6% (active); in [5], -67.5% (active); in [6], -35.5% (active). The growth was -95.4% (active) in assay [7], -89% (active) in assay [8] and -82.9% (active) in assay [9].
On to `NCCn1cc(-c2nc(-c3c[nH]c4ncccc34)cs2)c2ccccc21`, for which the growth is 88.6% in [1]; 98.2% in assay [2]; 61.9% in assay [3]; 89.4% in assay [4]; 91.5% in [5]; 70.2% in [6]. Besides, the growth in assay [7] is 77.2%; in assay [8], 89.9%; in assay [9], 107%.
Consider `CCCCC[C@H]1CC=C2C(=O)C=C[C@@H]2CC=CCCCC(=O)O[C@@H](CCCCC)CC=C2C(=O)C=C[C@@H]2CC=CCCCC(=O)O[C@@H](CCCCC)CC=C2C(=O)C=C[C@@H]2CC=CCCCC(=O)O1`, for which the growth is 7.88% [8.75 µM] (active) in assay [1]; -12.4% [8.75 µM] (active) in assay [2]; 48.7% [8.75 µM] in [3]; 9.32% [8.75 µM] (active) in assay [4]; -49.4% [8.75 µM] (active) in [5]; -15.7% [8.75 µM] (active) in assay [6]. Further, the growth was -76.7% [8.75 µM] (active) in [7], -87.5% [8.75 µM] (active) in assay [8] and -48.7% [8.75 µM] (active) in assay [9].
